Targets with a hit are over-represented here; the source holds about 7,900 in all. About 0.6% of all pairs of compound and target were hits. Values without a mark were called inactive.
Tests used:
Assay in all cases: log2 fold change, soluble protein after heating vs DMSO (PISA); higher = thermal stabilisation; K562 cells, 10 uM, 30 min; active = over 0.2 and 3.5 SD of the protein, either way, in both replicates (recomputed)
[1] = compound: CC1=C(C=C(C=C1)NC(=O)C2=CC(=CC=C2)C(C)(C)C#N)NC3=CC4=C(C=C3)N=CN(C4=O)C
Method in brief: (§1)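 K562 cells at 2×10^6 cells/mL were treated with 10 μM compound for 30 min. Aliquots were heated for 3 min across 48°C-58°C, pooled, and extracted in PBS with 0.5% NP-40 at 4°C; soluble protein was the supernatant after 21,000xg for 90 min. Soluble protein was quantified by TMTpro 16plex LC-MS/MS with channel sums equalised, and reported as log2 fold change in thermal stability against DMSO controls, with values from duplicates.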

[2] = compound: CC1=C(C=C(C=C1)NC(=O)C2=CC(=CC=C2)N(C)C)NC(=O)C3=CC=C(C=C3)O
Method in brief: as §1

[3] = compound: CC1=CC=C(C=C1)SC2=C3C=C(SC3=CN=C2)C(=O)N
Method in brief: as §1

[4] = compound: CC1=NC(=CC=C1)C2=C(N=C(N2)C(C)(C)C)C3=CC4=NC=CN=C4C=C3
Method in brief: as §1

[5] = compound: CCCCN(Cc1ccc(C(=O)NO)cc1)C(=O)Nc1ccccc1 [Nexturastat A]
Method in brief: as §1

[6] = compound: CCCS(=O)(=O)Nc1ccc(F)c(C(=O)c2c[nH]c3ncc(-c4ccc(Cl)cc4)cc23)c1F [vemurafenib]
Method in brief: as §1

[7] = compound: CCCS(=O)(=O)Nc1ccc(F)c(C(=O)c2c[nH]c3ncc(Cl)cc23)c1F
Method in brief: as §1

[8] = compound: CCCc1cc(C)[nH]c(=O)c1CNC(=O)c1cc(-c2ccnc(N3CCN(C)CC3)c2)cc2c1cnn2C(C)C
Method in brief: as §1

[9] = compound: CCN(CC)Cc1ccc2cc(COC(=O)Nc3ccc(C(=O)NO)cc3)ccc2c1 [givinostat]
Method in brief: as §1

[10] = compound: CCN(CCCOc1ccc2c(Nc3cc(CC(=O)Nc4cccc(F)c4)[nH]n3)ncnc2c1)CCOP(=O)(O)O [barasertib]
Method in brief: as §1

[11] = compound: CC[C@@H]1C(=O)N(C)c2cnc(Nc3ccc(C(=O)NC4CCN(C)CC4)cc3OC)nc2N1C1CCCC1
Method in brief: as §1

[12] = compound: CC[C@@H]1C(=O)N(C)c2cnc(Nc3ccc(C(=O)N[C@H]4CC[C@H](N5CCN(CC6CC6)CC5)CC4)cc3OC)nc2N1C(C)C [volasertib]
Method in brief: as §1

[13] = compound: CC[C@H](C)N1C=C(C2=C(C=C(C=C21)C3=CN=C(C=C3)N4CCNCC4)C(=O)NCC5=C(C=C(NC5=O)C)C)C
Method in brief: as §1

[14] = compound: CC[C@H](C)[C@@H](C(=O)N[C@@H]([C@@H](C)O)C(=O)N[C@@H](CC(C)C)C(=O)[C@]1(CO1)C)NC(=O)[C@H]([C@@H](C)CC)N(C)C(=O)C [epoxomicin]
Method in brief: as §1

[15] = compound: CCn1c(C(=O)N(C2CC2)C2CC2)cc2c3c(ncn3C)c(Nc3cc(C)n(C)n3)nc21
Method in brief: as §1

[16] = compound: CCn1cc(-c2ccnc3[nH]c(-c4cccc(CN(C)C)c4)cc23)c(-c2ccc(NC(=O)N(C)C)cc2)n1
Method in brief: as §1

[17] = compound: CN(C)CC(=O)Nc1ccc2[nH]c(=O)c3ccccc3c2c1
Method in brief: as §1

[18] = compound: CN(CCOC1=CC=C(C=C1)C[C@H]2C(=O)NC(=O)S2)C3=CC=CC=N3 (racemic) [rosiglitazone]
Method in brief: as §1

[19] = compound: CN1C2=C(C3=C1C(=O)N(N=C3)CC4=CC(=CC=C4)N)SC(=C2)S(=O)C
Method in brief: as §1

[20] = compound: CN1CCC(CNc2ccc3ncc(-c4cccc(OC(F)(F)F)c4)n3n2)CC1
Method in brief: as §1

Sequence of UniProt Q7LBC6 (Q7LBC6 whole entry, looked up): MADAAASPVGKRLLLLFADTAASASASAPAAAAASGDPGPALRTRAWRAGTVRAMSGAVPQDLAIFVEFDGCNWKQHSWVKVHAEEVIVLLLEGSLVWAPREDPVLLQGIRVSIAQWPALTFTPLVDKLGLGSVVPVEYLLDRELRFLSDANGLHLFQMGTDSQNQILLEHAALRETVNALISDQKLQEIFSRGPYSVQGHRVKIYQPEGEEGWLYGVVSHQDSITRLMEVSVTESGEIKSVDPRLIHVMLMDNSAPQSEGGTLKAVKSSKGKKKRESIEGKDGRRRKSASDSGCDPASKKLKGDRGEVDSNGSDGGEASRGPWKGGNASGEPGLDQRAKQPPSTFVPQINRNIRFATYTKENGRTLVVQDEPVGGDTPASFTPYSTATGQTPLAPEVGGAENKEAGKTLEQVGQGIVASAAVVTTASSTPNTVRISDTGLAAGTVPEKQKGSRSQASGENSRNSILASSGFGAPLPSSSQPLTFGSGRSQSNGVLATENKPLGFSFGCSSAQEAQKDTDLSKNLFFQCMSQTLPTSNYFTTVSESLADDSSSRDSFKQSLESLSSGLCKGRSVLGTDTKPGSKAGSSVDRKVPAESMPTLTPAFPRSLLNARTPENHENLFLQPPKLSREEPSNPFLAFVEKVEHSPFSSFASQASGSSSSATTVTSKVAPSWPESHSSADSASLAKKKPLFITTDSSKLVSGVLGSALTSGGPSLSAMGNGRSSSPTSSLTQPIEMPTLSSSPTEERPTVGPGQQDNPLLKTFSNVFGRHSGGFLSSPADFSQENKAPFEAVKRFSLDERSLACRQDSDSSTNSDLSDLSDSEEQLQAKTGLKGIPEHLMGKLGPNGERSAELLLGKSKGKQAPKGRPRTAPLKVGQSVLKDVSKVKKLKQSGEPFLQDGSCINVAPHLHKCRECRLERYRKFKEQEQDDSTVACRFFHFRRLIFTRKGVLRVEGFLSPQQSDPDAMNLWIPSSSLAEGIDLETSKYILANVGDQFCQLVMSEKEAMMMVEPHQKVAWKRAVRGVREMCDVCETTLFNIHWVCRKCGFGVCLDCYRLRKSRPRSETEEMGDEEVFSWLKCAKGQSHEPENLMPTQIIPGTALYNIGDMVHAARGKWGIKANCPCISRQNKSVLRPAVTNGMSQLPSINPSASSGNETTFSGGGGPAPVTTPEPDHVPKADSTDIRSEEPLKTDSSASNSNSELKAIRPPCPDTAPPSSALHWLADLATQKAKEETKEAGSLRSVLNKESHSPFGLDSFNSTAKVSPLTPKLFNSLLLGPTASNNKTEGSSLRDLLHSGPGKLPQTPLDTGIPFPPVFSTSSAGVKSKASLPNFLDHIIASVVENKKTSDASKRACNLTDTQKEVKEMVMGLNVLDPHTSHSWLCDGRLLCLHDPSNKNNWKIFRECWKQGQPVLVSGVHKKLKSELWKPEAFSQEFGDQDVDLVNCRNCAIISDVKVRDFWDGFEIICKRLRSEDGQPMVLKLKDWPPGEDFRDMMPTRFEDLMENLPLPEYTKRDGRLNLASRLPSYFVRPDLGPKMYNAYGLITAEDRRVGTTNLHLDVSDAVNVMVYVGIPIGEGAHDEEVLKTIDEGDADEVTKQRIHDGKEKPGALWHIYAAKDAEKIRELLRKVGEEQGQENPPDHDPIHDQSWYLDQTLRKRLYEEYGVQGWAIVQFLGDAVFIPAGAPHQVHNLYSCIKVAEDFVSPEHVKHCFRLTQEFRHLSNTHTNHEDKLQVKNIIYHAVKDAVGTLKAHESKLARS
Sequence of UniProt O95819 (O95819 whole entry, looked up): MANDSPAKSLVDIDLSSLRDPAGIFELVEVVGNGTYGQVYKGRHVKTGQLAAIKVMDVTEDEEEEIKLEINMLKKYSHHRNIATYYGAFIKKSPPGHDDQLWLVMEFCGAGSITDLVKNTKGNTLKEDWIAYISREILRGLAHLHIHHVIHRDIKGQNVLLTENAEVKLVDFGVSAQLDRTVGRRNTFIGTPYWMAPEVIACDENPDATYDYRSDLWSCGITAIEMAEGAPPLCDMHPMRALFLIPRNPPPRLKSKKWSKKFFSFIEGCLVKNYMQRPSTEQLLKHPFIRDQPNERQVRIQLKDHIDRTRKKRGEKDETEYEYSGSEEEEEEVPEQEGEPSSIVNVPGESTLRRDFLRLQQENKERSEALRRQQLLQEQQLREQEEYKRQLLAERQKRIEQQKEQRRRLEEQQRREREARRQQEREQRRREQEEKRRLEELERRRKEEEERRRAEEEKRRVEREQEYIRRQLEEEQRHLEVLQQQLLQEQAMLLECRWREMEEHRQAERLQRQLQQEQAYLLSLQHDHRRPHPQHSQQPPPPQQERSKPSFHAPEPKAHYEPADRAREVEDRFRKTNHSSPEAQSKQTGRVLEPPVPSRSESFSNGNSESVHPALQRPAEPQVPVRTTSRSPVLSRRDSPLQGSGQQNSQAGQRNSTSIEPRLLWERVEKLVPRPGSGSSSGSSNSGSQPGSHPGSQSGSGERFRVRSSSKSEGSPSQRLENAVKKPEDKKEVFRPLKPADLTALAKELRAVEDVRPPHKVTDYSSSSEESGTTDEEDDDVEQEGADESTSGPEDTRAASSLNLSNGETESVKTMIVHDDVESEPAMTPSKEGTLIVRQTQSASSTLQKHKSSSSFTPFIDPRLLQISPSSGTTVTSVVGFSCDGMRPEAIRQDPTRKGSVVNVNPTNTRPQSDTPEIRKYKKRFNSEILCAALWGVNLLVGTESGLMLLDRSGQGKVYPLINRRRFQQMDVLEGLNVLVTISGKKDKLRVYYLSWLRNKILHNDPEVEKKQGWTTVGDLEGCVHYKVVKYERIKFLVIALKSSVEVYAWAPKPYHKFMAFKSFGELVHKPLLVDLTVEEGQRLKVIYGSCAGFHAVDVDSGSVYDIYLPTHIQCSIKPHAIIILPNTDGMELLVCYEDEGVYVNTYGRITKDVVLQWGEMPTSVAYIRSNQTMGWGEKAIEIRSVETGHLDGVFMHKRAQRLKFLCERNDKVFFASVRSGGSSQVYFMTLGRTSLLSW
Sequence of UniProt Q8WV07 (Q8WV07 whole entry, looked up): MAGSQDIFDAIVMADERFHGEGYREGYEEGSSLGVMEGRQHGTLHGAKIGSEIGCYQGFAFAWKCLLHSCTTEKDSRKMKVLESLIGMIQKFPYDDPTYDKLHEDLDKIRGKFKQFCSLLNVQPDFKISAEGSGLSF
Sequence of UniProt Q86WA8 (Q86WA8 whole entry, looked up): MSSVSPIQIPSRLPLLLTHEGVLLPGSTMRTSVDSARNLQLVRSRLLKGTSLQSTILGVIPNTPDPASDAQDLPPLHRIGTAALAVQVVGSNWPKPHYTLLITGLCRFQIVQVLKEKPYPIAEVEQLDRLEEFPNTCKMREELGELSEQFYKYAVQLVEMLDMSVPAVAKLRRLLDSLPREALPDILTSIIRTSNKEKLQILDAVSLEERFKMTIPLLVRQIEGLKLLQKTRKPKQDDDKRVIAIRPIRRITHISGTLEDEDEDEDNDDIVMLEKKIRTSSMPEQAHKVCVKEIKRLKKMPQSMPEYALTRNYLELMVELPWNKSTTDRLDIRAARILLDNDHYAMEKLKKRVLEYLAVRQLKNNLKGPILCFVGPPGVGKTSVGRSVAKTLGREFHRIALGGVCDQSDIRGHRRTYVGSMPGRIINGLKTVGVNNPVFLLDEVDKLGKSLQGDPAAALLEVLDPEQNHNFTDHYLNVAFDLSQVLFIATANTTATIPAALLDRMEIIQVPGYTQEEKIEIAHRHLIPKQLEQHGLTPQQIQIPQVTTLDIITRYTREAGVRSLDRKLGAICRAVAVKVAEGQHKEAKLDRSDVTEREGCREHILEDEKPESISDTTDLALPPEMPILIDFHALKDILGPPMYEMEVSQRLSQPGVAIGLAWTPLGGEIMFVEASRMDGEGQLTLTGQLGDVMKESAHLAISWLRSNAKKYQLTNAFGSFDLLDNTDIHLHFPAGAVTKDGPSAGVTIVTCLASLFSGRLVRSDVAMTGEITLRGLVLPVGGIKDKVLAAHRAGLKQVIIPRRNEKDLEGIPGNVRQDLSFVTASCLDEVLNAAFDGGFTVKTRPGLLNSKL
Sequence of UniProt Q16891 (Q16891 whole entry, looked up): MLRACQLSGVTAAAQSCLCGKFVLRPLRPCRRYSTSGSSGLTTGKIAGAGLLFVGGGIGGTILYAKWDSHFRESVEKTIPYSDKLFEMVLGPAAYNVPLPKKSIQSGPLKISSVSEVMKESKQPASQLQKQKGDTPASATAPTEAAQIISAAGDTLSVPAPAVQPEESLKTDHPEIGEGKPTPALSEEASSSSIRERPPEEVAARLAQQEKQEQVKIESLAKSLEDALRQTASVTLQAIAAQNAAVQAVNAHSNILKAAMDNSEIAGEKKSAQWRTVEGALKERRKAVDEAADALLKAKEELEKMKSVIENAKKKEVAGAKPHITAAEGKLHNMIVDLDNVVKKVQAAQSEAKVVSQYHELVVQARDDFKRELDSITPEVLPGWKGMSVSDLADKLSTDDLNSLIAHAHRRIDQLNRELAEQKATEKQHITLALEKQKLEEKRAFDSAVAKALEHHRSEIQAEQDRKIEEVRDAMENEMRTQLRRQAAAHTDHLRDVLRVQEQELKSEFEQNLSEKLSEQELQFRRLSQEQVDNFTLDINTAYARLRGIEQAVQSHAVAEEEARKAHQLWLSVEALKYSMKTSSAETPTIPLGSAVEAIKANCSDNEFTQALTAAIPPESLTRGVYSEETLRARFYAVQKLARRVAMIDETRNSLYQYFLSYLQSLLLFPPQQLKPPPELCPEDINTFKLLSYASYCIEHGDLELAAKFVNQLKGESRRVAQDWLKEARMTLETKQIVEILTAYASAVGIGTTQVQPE

Target | log2 fold change [1] | log2 fold change [2] | log2 fold change [3] | log2 fold change [4] | log2 fold change [5] | log2 fold change [6] | log2 fold change [7] | log2 fold change [8] | log2 fold change [9] | log2 fold change [10] | log2 fold change [11] | log2 fold change [12] | log2 fold change [13] | log2 fold change [14] | log2 fold change [15] | log2 fold change [16] | log2 fold change [17] | log2 fold change [18] | log2 fold change [19] | log2 fold change [20]
KDM3B (UniProt Q7LBC6) | 0.024 | -0.041 | -0.032 | 0.037 | -0.045 | 0.049 | 0.031 | 0.041 | -0.001 | 0.082 | -0.164 | -0.349 (active) | 0.06 | 0.061 | -0.024 | 0.001 | 0.043 | 0.048 | -0.049 | -0.071
MED1 (UniProt Q15648) | -0.043 | 0.084 | -0.067 | -0.06 | 0.079 | -0.028 | -0.034 | -0.006 | 0.001 | -0.023 | 0.073 | 0.077 | 0.076 | -0.051 | -0.001 | -0.04 | -0.054 | 0.001 | 0.024 | -0.025
IPO11 isoform 2 (UniProt Q9UI26) | 0.028 | 0.004 | 0.024 | 0.047 | -0.002 | 0.052 | 0.082 | -0.031 | -0.031 | 0.014 | -0.104 | -0.3 (active) | -0.004 | 0.066 | -0.01 | -0.068 | 0.028 | -0.002 | -0.082 | -0.016
LTO1 (UniProt Q8WV07) | 0.021 | -0.042 | -0.021 | -0.009 | 0.245 | 0.101 | 0.027 | 0 | -0.121 | -0.04 | -0.018 | 0.322 | 0.058 | 0.063 | -0.008 | -0.029 | -0.312 (active) | 0.013 | -0.105 | 0.035
IMMT isoform 4 (UniProt Q16891) | 0.009 | 0.012 | 0.032 | 0.032 | -0.027 | -0.007 | 0.002 | -0.045 | -0.022 | 0.001 | -0.131 | -0.099 | 0.013 | 0.035 | 0.015 | -0.004 | 0.002 | 0.002 | -0.047 | -0.325 (active)
MICU1 isoform 3 (UniProt Q9BPX6) | -0.002 | 0.052 | -0.003 | -0.028 | 0.117 | -0.049 | 0.042 | -0.001 | 0 | 0.012 | -0.113 | -0.281 | 0.031 | 0.026 | -0.009 | 0.008 | 0.006 | -0.01 | 0.077 | -0.369 (active)
MAP4K4 isoform 3 (UniProt O95819) | -0.166 | 0.013 | 0.022 | 0.012 | 0.033 | -0.007 | 0.028 | -0.02 | 0.017 | -0.012 | -0.082 | -0.316 (active) | 0.011 | 0.047 | 0.017 | -0.184 | 0.012 | 0.058 | 0.001 | -0.299 (active)
LONP2 (UniProt Q86WA8) | 0.173 | -0.119 | 0.08 | 0.009 | -0.083 | 0.128 | -0.137 | 0.013 | -0.05 | -0.056 | 0.141 | 0.16 | 0.063 | 0.336 | -0.032 | 0.034 | -0.106 | 0.05 | 0.054 | 0.17
